# Results reported in the supplement of paper PMC6555819.
# How the values were obtained:
# Assay in all cases: PBM binding z-score (relative to random genomic background probes); higher = stronger binding; sequences stand for … in GC…GCGATTGACAGCGTAGAATGAAGG
# [1] = system: FXR:RXRa (NR concentration 270 nM, RXRa partner concentration 90 nM)
# Procedure, shortened: (§1)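 Ligand-free nuclear receptor dimers were bound for 1 h to custom Agilent 4×180K protein-binding microarrays. Detection used antibodies against each partner (one per run). Binding z-scores rest on regression-normalized fluorescence, with random background probes as the reference.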
# [2] = system: LXRa:RXRa (NR concentration 270 nM, RXRa partner concentration 90 nM)
# Procedure, shortened: as §1
# [3] = system: LXRa homodimer (NR concentration 270 nM)
# Procedure, shortened: as §1
# [4] = system: LXRb:RXRa (NR concentration 270 nM, RXRa partner concentration 90 nM)
# Procedure, shortened: as §1
# [5] = system: LXRb homodimer (NR concentration 270 nM)
# Procedure, shortened: as §1
# [6] = system: PPARa:RXRa (NR concentration 270 nM, RXRa partner concentration 90 nM)
# Procedure, shortened: as §1
# [7] = system: PPARg:RXRa (NR concentration 180 nM, RXRa partner concentration 90 nM)
# Procedure, shortened: as §1
# [8] = system: PPARg:RXRa 270nM:90nM, anti-RXR (NR concentration 270 nM, RXRa partner concentration 90 nM)
# Procedure, shortened: as §1
# [9] = system: PPARg:RXRa 30nM:10nM, anti-RXR (NR concentration 30 nM, RXRa partner concentration 10 nM)
# Procedure, shortened: as §1
# [10] = system: PPARg:RXRa 90nM:30nM, anti-RXR (NR concentration 90 nM, RXRa partner concentration 30 nM)
# Procedure, shortened: as §1
# [11] = system: PPARg:RXRa DBDmut IVT, anti-RXR (DBD mutation: RXRa K156A/R161A, NR concentration 270 nM, RXRa partner concentration 90 nM)
# Procedure, shortened: as §1
# [12] = system: PPARg:RXRa IVT, anti-PPARg (NR concentration 270 nM, RXRa partner concentration 90 nM)
# Procedure, shortened: as §1
# [13] = system: PPARg DBDmut:RXRa IVT, anti-PPARg (DBD mutation: PPARg1 K132A/R137A, NR concentration 270 nM, RXRa partner concentration 90 nM)
# Procedure, shortened: as §1
# [14] = system: PPARg DBDmut IVT, anti-PPARg (DBD mutation: PPARg1 K132A/R137A, NR concentration 270 nM)
# Procedure, shortened: as §1
# [15] = system: PPARg homodimer (NR concentration 180 nM)
# Procedure, shortened: as §1
# [16] = system: PXR:RXRa (NR concentration 270 nM, RXRa partner concentration 90 nM)
# Procedure, shortened: as §1
# [17] = system: PXR homodimer (NR concentration 270 nM)
# Procedure, shortened: as §1
# [18] = system: RARa:RXR (NR concentration 270 nM, RXRa partner concentration 90 nM)
# Procedure, shortened: as §1
# [19] = system: RARa homodimer (NR concentration 270 nM)
# Procedure, shortened: as §1
# [20] = system: RARb:RXRa (NR concentration 270 nM, RXRa partner concentration 90 nM)
# Procedure, shortened: as §1
Sequence,PBM binding z-score [1],PBM binding z-score [2],PBM binding z-score [3],PBM binding z-score [4],PBM binding z-score [5],PBM binding z-score [6],PBM binding z-score [7],PBM binding z-score [8],PBM binding z-score [9],PBM binding z-score [10],PBM binding z-score [11],PBM binding z-score [12],PBM binding z-score [13],PBM binding z-score [14],PBM binding z-score [15],PBM binding z-score [16],PBM binding z-score [17],PBM binding z-score [18],PBM binding z-score [19],PBM binding z-score [20]
ATCGAAAGGTCGAAGGTGAGTATTCCCACCCGAA,4.33,3.66,0.077,2.78,0.842,4.58,4.28,5,1.99,4.39,0.38,2.13,0.944,0.361,2.58,2.89,-0.082,4.32,0.118,3.64
CGAACGAGGGCATGAGTTGATAGCTAATGCCGAT,0.677,0.398,-0.532,0.00979,-0.952,1.51,1.53,1.5,0.214,0.782,2.71,2.2,0.229,-0.661,0.249,0.689,0.178,0.401,0.0358,2.08
CCTGCTAGGTCAATGGTCAGGTAAAGCAGCTCGC,3.13,2.29,-0.153,1.46,-0.313,3.36,4.48,5.09,2.62,4.62,4.38,4.23,0.154,-0.732,1.38,0.832,-0.154,1.93,-0.238,3.81
GCTGGTAGGTCAACTGATGGTCAGCTAAAGCTCG,4.7,3.62,0.696,2.66,0.322,4.64,4.59,4.72,1.84,3.71,5.49,5.82,0.658,0.562,3.06,2.3,-0.226,3.53,1.16,4.29
GCTTGTAGATCAAGCTTAAGAAAGACTAAGCTAA,-0.441,-0.75,-0.914,-0.777,-1.32,-0.455,-0.439,-0.251,-0.693,-0.381,0.937,0.0262,-0.496,-0.218,-0.356,-0.566,-0.868,-0.0967,-0.929,-1.78
ACAGACAGGTGAGTGATGGTAACTCAGCTGGACG,0.332,0.668,-0.354,-0.409,-0.477,-0.213,0.554,-0.115,-0.0308,-0.212,0.622,0.347,-0.278,-0.268,0.364,-0.415,-0.0348,-0.241,0.249,0.377
TCATATAGGTAAACAGGTGAAAGTACGTAAGTTA,1.36,1.03,0.233,1.26,0.199,2.74,4.09,4.04,4.33,4.17,4.97,4.72,2.79,1.19,1.65,0.938,0.715,1.22,1.42,0.779
TGAATGAGGTTATAAGGTCAGGGAACGTTGCAAA,5.12,4.24,0.615,3.38,0.153,5.17,5.07,5.43,2.33,4.46,2.58,4.37,1.54,1.21,2.82,4.17,0.241,5.68,0.814,3.88
ACTAGCAGGCCAAGTTTGGGTCACTAAAACAAAG,0.0701,0.104,-0.274,0.749,-0.496,1.58,0.26,0.637,-0.145,0.427,0.86,1.41,-0.183,-0.616,0.00653,0.707,-0.272,1.49,-0.238,1.79
TCTTGGAGGACACGAAAGGTCAGAGCTCGACATC,3.33,4.06,2.83,3.37,0.286,3.75,1.68,3.16,2.54,2.89,2.26,2.63,0.421,0.521,2.91,4.16,0.329,4.3,0.376,4.39
CCTACTGGGACATTCAGAGGTCATTGATCATATG,3.08,4.71,7.13,4.05,1.06,3.74,2.3,3.13,0.845,2.31,4.26,3.96,0.709,0.697,3.07,5.15,3.43,4.96,1.35,3.11
ATCTCTAGGTATCCAAGTTCAGTGAATGCCGAAC,0.313,0.879,2,0.57,0.976,0.511,0.0341,0.21,0.21,0.503,0.377,0.859,0.495,0.766,1.01,1.5,1.56,0.618,0.883,0.966
CGAACTAGGTCAGAACAGGACAGTGACGGATGAT,1.23,0.594,-0.065,0.276,-0.492,2.87,5.01,4.26,1.69,3.39,7.03,7.13,1.03,0.514,0.929,0.794,0.206,0.633,0.383,2.99
ATCGAAAGGTCGAGGTGAGTATAGAGAAAGGGAA,4.21,3.57,0.072,2.77,0.504,4.79,3.78,3.66,1.28,2.62,0.752,2.38,0.636,0.688,1.8,2.49,0.362,3.37,0.75,4.18
